From PubChem BioAssay
A selection: hits, their analogues and other compounds. The true share with any hit is near 9.5%.
RE007 growth inh: less growth of the S. pombe RE007 Vpr strain. Potency, µM (series often up to 92.2 µM), for inactives: at the top dose activity change, negative = less growth, most hits filed as inhibitors. 0.21% of 360,000 active. S. pombe RE007 Vpr strain, BacTiter-Glo ATP luminescence, 24 h; active = well fitted falling curve with a large enough effect; inconclusive = small, poorly fitted or top-dose-only effect; inactive = no such curve, though single readings can be large or run the other way; also: % is scaled to controls: 0 for no effect and ±100 for the full control effect; nearly all actives have a fitted effect of over 50% in size
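Fission yeast RE007 carrying one integrated HIV-1 vpr copy, seeded at OD 0.01 in PMG+AL medium with 23 nL pinned compound. Grown 24 h at 30 degrees; viability read by BacTiter-Glo luminescence after 5 min.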
NS1 inh: inhibitors of influenza NS1 protein function; Potency, µM (series often up to 46.1 µM), inactives show at the highest dose activity, positive = more growth; 0.4% of 270,000 active; also: actives are rising curves; nearly all actives have a fitted effect of over 50% in size
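Read-out: OD600 growth recovery of NS1-expressing budding yeast. Cells grown overnight at 30C in -URA glucose medium, washed, resuspended and diluted 1:100 in 2% galactose assay medium, pH 6.0. Same strain lacking NS1 served as positive control.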
Pf growth 96h: P. falciparum growth inhibition at 96 hour, primary screen for plastid delayed-death inhibitors. Potency, µM (titrated, usually from 28.7 µM), for inactives: top-dose activity change, negative = inhibition, most hits filed as inhibitors. 6.9% of 320,000 active. AID 504834. P. falciparum luciferase reporter growth, 96 h; active = well fitted inhibition curve with a large enough effect; inconclusive = small, poorly fitted or top-dose-only effect, or another doubt; inactive = no such curve, though single readings can be large or run the other way; also: % is scaled to controls: 0 for no effect and ±100 for the full control effect
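Readout is luminescence from an integrated firefly luciferase in P. falciparum. Red cells, 2% hematocrit and 0.05% parasitemia final, were cultured with compound through two parasite generations (96 hours) at 37 C, 5% CO2.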
Pf growth 48h: P. falciparum growth inhibition at 48 hours (one generation); AID 504832; Potency, µM (series often up to 28.7 µM), without a hit: at the highest dose activity change, negative = inhibition, most hits filed as inhibitors; P. falciparum luciferase growth in erythrocytes, 48 h; 5.9% of 310,000 active; active = well fitted inhibition curve with a large enough effect; inconclusive = small, poorly fitted or top-dose-only effect, or another doubt; inactive = no such curve, though single readings can be large or run the other way; also: % is scaled to controls: 0 for no effect and ±100 for the full control effect
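Read-out is firefly luciferase luminescence from an integrated reporter in P. falciparum, so falling signal marks reduced parasite growth. Infected erythrocytes were at 2% hematocrit and 0.1% parasitemia (final) in Albumax-supplemented RPMI 1640.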
SARS PLpro yeast: blocks SARS-CoV papain-like protease in a yeast assay; 0.19% of 330,000 active; Potency, µM (doses to about 32.9 µM), for inactives: at the highest dose activity, positive = growth rescue, most hits filed as activators; S. cerevisiae expressing SARS-CoV PLpro, growth rescue; AID 485353; also: 0% is about no effect; nearly all actives have a fitted effect of over 55% in size
* = called active by the depositor; u = inconclusive; x = not tested or not shown; [ ] = dose if it differs, or a comment. Unless noted, calls follow the shape of the full dose curve. Potency is read from the fitted curve at half-maximal effect.

SMILES	RE007 growth inh	NS1 inh	Pf growth 96h	Pf growth 48h	SARS PLpro yeast
Cc1nn(C)c2ncc(C(=O)c3cc(F)ccc3O)cc12	-16%	-12%	10µM*	x	-2%
CCc1cccc2c(C(=O)CN3C(=O)NC(C)(c4cccc5ccccc45)C3=O)c[nH]c12 (stereo unspecified)	8%	-7%	10µM*	u	1%
COCCN(C(=O)Cc1cccs1)C(C(=O)NCc1ccc(OC)cc1)c1ccc(C)cc1 (stereo unspecified)	-8%	-19%	5.9µM*	8.3µM*	2%
O=C(C1CC1)N1CCc2cc(Br)cc(S(=O)(=O)NCCN3CCOCC3)c21	-6%	3%	u	8%	-2%
Cc1onc(-c2ccccc2Cl)c1C(=O)NC(=S)Nc1ccc(C(C)(C)C)cc1	-17%	20%	6.6µM*	u	1%
CCOC(=O)c1c(C)[nH]c(C)c1C(=O)CSc1nnc(-c2ccncc2)n1Cc1ccccc1	-3%	-4%	10µM*	x	0%
O=C(COc1ncnc2ccccc12)Nc1cc([N+](=O)[O-])ccc1F	-1%	-4%	5.2µM*	3%	1%
CCOc1cc(NC(=O)C(C)C)c(OCC)cc1NC(=O)Nc1ccccc1	4%	9%	12µM*	-19%	-3%
C[C@H]1CN([C@@H](C)CO)C(=O)CCCn2nncc2CO[C@H]1CN(C)C(=O)Cc1ccccc1	-18%	x	x	x	x
OC(CCN1CCCCC1)c1ccc(-c2ccccc2)cc1 (stereo unspecified)	-4%	2%	4.7µM*	x	-2%
CCC(=O)Nc1nc(C)c(-c2csc(Nc3cccc(C(=O)O)c3)n2)s1	-4%	x	u	98%	-1%
NCCCC[C@H]1CN=C(N)N1CCC12CC3CC(CC(C3)C1)C2	12%	3%	3.7µM*	9.3µM*	-1%
CCOC(=O)C(NC(=O)c1ccccc1)=C(C)C	4%	9%	-6%	x	2%
C=CCc1c(C)nc(-c2ccccc2)nc1Nc1ccccc1O	-5%	-7%	u	5.2µM*	-65%
CC(NC(=O)CN1c2cccc3cccc(c23)S1(=O)=O)c1ccc(S(N)(=O)=O)cc1 (stereo unspecified)	3%	x	-10%	-4%	x
CCOc1ccc(-c2cccc(NC(=O)COc3ccc(Cl)cc3)c2)nn1	-9%	-25%	u	-11%	0%
C[C@H](NC(=O)c1nc[nH]c1C(=O)NC(c1ccccc1)c1ccccc1)C(=O)OCc1ccccc1	11%	4%	u	10µM*	-1%
COc1ccc(NC(=O)c2c(-c3ccccc3Cl)noc2C)c(OC)c1	10%	-17%	0%	2.6µM*	-2%
CC(C)C(c1nnnn1CCc1ccccc1)N1CCC(C(N)=O)CC1 (stereo unspecified)	4%	4%	28%	12%	1%
N#Cc1nc(-c2ccc(OCc3ccccc3)cc2)oc1NCCCn1ccnc1	0%	-176%	15%[5.75 µM]	2.9µM*	-9%
c1ccc(-c2nc(NC3CCCC3)c3ccccc3n2)cc1	4%	-43%	10µM*	u	-6%
C[C@H](CO)N1C[C@H](C)[C@@H](CN(C)S(C)(=O)=O)Oc2c(NC(=O)Nc3ccc4c(c3)OCO4)cccc2C1=O	1%	x	x	x	0%
Cc1ccc(C(=O)N2CCN(c3cccc(C)c3C)CC2)cc1S(=O)(=O)N1CCOCC1	2%	x	u	u	-8%
Cc1[nH]c2ccccc2c1C(=O)C(=O)NCc1ccncc1	0%	x	x	x	x
COc1ccc(C(=O)OCc2ccc(C)cc2)cc1S(=O)(=O)N1CCOCC1	-1%	x	u	u	-1%
SMILES	RE007 growth inh	NS1 inh	Pf growth 96h	Pf growth 48h	SARS PLpro yeast
COc1ccc(/C=C/C(=O)NC2CCCCCCC2)cc1S(=O)(=O)N1CCOCC1	14%	-5%	5.9µM*	u	-3%
Cc1c(O)nc(SCC(=O)Nc2cccc(C(F)(F)F)c2)n(-c2ccccc2)c1=O	29%	u	u	-8%	-6%
Cc1ccc(N2CC(C(=O)N3CCN(c4ccccn4)CC3)CC2=O)cc1 (stereo unspecified)	-3%	x	x	x	x
CCN(CC)C(=O)COc1cc(C)cc2oc(=O)cc(-c3ccccc3)c12	-8%	-4%	55%	u	-14%
NC(=O)[C@H](Cc1cc2ccccc2s1)NC(=O)[C@@H]1CC2(CC(c3cccc(NC(=O)[C@@H]4CCC(=O)N4)c3)=NO2)CN1C(=O)/C=C/c1c(F)cccc1Cl (stereo partly specified)	0%	u	2.9µM*	4.1µM*	-7%
Cc1ccc(C(=O)NNc2c3ccccc3nc3ccccc23)cc1	-16%	-2%	-22%	13µM*	-5%
Cc1ccc(N2CS(=O)(=O)/C(=C/N(C)C)C2=O)cc1	2%	5%	219%	2.6µM*	1%
CC1CCN(CCCNC(=O)c2n[nH]c(=O)c3ccccc23)CC1	9%	-3%	12µM*	21%	-2%
C=C[C@H](CC(C)C)N(Cc1ccccc1)S(=O)(=O)N(Cc1ccc(OC)cc1)[C@H](C=C)CC(C)C	49%	x	u	5.2µM*	3%
C/C(=N\N1CCCCCC1)c1c(O)n(-c2ccc(C)cc2)c(=O)[nH]c1=O	15%	-1%	12µM*	u	2%
Cc1ccc(NC(=O)CCN2CCN(C/C=C/c3ccccc3)CC2)cc1C	0%	13%	89%	6.6µM*	-8%
COc1ccc(-c2sc3cc4c(cc3c2C#CC2(N)CCCCC2)OCO4)cc1	-11%	x	u	13µM*	0%
O=C1CCCCCC[C@@H](O)[C@H](O)C[C@H](c2ccccc2)O1	-8%	x	x	x	x
O=C(Cc1ccc(F)cc1)NCCS(=O)(=O)N1CCN(c2cccc(Cl)c2)CC1	0%	x	-19%	6%	-3%
COc1ccc(-n2nc(C(=O)NCC(=O)Nc3cc(OC)c(OC)c(OC)c3)c3ccccc3c2=O)cc1	-11%	-14%	6%	9.3µM*	1%
Cc1cccn2c(CN3CCSCC3)c(C(=O)N3CCOCC3)nc12	10%	-1%	u	19%	-1%
O=S(=O)(NCC1CCCN(Cc2ccccc2O)C1)c1cccc2cccnc12 (stereo unspecified)	-11%	-9%	-6%	u	-7%
COc1ccc(C2(c3ccc(OC)cc3)NC(=O)N(CC(=O)N(C)c3ccccc3)C2=O)cc1	6%	10%	-34%	32%	x
NC(=O)C1CC(=O)N(Cc2ccc3c(c2)OCO3)C(=Nc2ccccc2)S1 (stereo unspecified)	-2%	-18%	15µM*	-20%	-3%
